Measurements from article PMC4336329 (PLoS ONE, 2015).
Screen size: about 310,000 compounds; about 14,000 (4.5%) showed an effect of 50% or more. Effects have a minus sign here. For the sample, strong results were picked, then their nearest neighbours and some compounds at random.

Biological target: human ether-à-go-go-related gene (hERG) potassium channel (human, UniProt Q12809)
Test: primary screen, population patch clamp on CHO cells stably expressing hERG; higher = less effect of the substance
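Note: peak tail current of the secondary pulse compared with the same well before compound.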

human ether-à-go-go-related gene (hERG) potassium channel, sequence (Q12809 whole entry, looked up): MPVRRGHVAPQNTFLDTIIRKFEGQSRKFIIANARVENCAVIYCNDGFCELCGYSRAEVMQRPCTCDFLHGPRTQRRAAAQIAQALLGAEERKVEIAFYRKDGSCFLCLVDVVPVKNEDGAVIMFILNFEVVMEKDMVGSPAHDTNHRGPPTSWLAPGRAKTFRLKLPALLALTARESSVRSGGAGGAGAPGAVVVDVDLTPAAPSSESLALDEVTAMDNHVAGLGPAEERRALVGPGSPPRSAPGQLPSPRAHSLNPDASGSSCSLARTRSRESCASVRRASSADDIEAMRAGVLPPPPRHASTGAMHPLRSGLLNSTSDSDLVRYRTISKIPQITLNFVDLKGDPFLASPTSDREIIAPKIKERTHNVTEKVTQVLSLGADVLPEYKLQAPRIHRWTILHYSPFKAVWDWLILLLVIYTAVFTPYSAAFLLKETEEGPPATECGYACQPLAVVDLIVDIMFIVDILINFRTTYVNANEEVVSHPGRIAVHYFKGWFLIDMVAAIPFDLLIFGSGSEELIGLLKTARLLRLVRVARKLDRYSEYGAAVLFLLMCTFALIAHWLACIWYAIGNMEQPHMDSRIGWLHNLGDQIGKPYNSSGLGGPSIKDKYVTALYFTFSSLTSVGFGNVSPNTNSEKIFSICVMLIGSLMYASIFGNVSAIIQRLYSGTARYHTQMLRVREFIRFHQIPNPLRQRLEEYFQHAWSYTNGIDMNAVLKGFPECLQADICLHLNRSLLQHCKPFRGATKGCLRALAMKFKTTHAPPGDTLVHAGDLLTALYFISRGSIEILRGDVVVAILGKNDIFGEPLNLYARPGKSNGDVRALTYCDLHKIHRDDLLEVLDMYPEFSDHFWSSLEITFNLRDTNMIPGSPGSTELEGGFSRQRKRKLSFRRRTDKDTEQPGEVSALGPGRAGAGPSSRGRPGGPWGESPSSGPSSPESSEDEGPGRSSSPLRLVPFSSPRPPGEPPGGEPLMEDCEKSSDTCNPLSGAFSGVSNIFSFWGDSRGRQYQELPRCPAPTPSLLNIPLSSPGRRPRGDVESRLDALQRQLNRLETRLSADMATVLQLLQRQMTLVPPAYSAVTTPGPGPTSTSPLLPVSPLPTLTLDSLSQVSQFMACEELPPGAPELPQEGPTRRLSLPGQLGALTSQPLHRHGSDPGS

Row | Compound | hERG current change (%, negative = inhibition) at 10uM [%]
1 | CCC(=O)/C=C1\Sc2ccc(OC)cc2N1CCO | -0.298
2 | COc1ccc(Cc2noc(CN(C)CC3CCN(Cc4ccccc4)CC3)n2)cc1OC | -22.9
3 | COCC(C)N1CCC(n2nccc2NC(=O)CCCc2ccccc2)CC1 (stereo not shown) | -15.2
4 | CCOc1ccc(CCNC(=O)C2CCN(c3nnc(-n4cccc4)s3)CC2)cc1 | -0.834
5 | CC(=O)c1c(C)[nH]c(C(=O)OCC(=O)N2CC(C)OC(C)C2)c1C (stereo not shown) | 20.7
6 | Cc1cc(-n2c(=O)c(C#N)cc3c(=O)n4cccc(C)c4nc32)no1 | -65.1
7 | O=C(CCN1CCN(CCO)CC1)Nc1ccc(Br)cc1 | 1.76
8 | CC(CCc1ccccc1)NCc1ccc(Cl)cc1Cl.O=C(O)C(=O)O (stereo not shown) | -31.5
9 | COc1ccc(NC(=O)CN(C)C(=O)CSCC(=O)Nc2ccc(C)cc2)cc1 | -0.753
10 | COc1ccc(NC(=S)NC(NC(=O)CCl)C(Cl)(Cl)Cl)c([N+](=O)[O-])c1 (stereo not shown) | 17.2
11 | S=C(CN1CCCC1=S)N1CCOCC1 | 17.3
12 | CCC(=O)Nc1ccc(N2CCN(C(=O)c3ccccc3C)CC2)cc1 | 0.168
13 | CCCCn1c(O)c(C(C)=NC(Cc2c[nH]c3ccccc23)C(=O)OC)c(=O)[nH]c1=O (stereo not shown) | -52.1
14 | CC(C)C1Nc2ccc(S(N)(=O)=O)cc2C2C=CCC21 (stereo not shown) | 5.89
15 | Cc1ccc(-c2nc3ccccc3o2)cc1NC(=O)Cc1cccs1 | 18.7
16 | COc1ccc2nc(NC(=O)Cc3ccc(OC)c(S(=O)(=O)N4CCOCC4)c3)sc2c1 | -22.1
17 | CCn1c2ccc(F)cc2c2nnc(NN)nc21 | -9.93
18 | CC1CCN(S(=O)(=O)c2ccc3ncn(CC(=O)N(C)C4CCCCC4)c(=O)c3c2)CC1 | -22.2
19 | CN(C)CCCNCCCNC(=O)/C=N/O | 10.2
20 | CCCCC[C@H](O)/C=C/C1=C(CCCCCCC(=O)O)C(=O)CC1 | 17.9
21 | CC1(c2nnc(Cc3ccccc3)o2)CC(c2ccc(Cl)cc2)=NO1 (stereo not shown) | -23.3
22 | O=C(NCc1ccncc1)c1ccc(NS(=O)(=O)c2cccc([N+](=O)[O-])c2)cc1 | 19.2

Row | Compound | hERG current change (%, negative = inhibition) at 10uM [%]
23 | CCN(CC)CCNC(=O)C(=O)Nc1ccc2c(c1)N(S(=O)(=O)c1cccs1)CCC2 | -78.2
24 | CCCOc1cccc(C2C(C(=O)c3ccc(C)o3)=C(O)C(=O)N2c2nc(C)c(C(C)=O)s2)c1 (stereo not shown) | 9.66
25 | CSCCCN1CC[C@@H](N2CCN(c3ccccc3F)CC2)[C@H](O)C1 | -36.8
26 | c1ccc2[nH]c(N3CCOCC3)nc2c1 | 8.82
27 | COC(=O)c1ccc(NC(=O)CCN2CCN(c3ccccc3)CC2)cc1 | -28.9
28 | CN(CC1COCCO1)C(=O)c1cc(COc2c(F)cccc2F)on1 (stereo not shown) | 6.62
29 | Cc1ccc(NC(=O)COC(=O)[C@H](C)NC(N)=O)c(C)c1 | 15.1
30 | COc1cccc(-c2cc(C(=O)NCCCn3ccnc3)c3ccccc3n2)c1 | -71.8
31 | CCCCCN(C(=O)CCC(=O)OCC(=O)c1ccc(C(C)CC)cc1)c1c(N)n(CCCC)c(=O)[nH]c1=O (stereo not shown) | 8.1
32 | OCCN(CC#CC(O)(c1ccccc1)c1ccccc1)CCO | 5.56
33 | CCCCN(C(=O)c1ccc2c(c1)OCCO2)c1c(N)n(CC(C)C)c(=O)[nH]c1=O | -11.7
34 | CCn1c(SCC(=O)NCc2ccco2)nnc1-c1cccs1 | -8.86
35 | Cc1cc(C)c(C#N)c(SCc2ccccc2)n1 | 11.2
36 | O=C(CCC1COc2ccccc2O1)N1CCCC1 (stereo not shown) | -3.13
37 | COC(=O)C1=C(N)Oc2cc(C)n(CC3CCCO3)c(=O)c2C1c1ccc(Cl)cc1 (stereo not shown) | -8.41
38 | Br.CCn1c2c(c(=N)c3c1CCC3)CCC2 | 0.642
39 | O=C1CC(N2CCN(C/C=C/c3ccccc3)CC2)C(=O)N1CCc1ccccc1 (stereo not shown) | -58.1
40 | COCCN(Cc1cc2cc3c(cc2nc1Cl)OCO3)C(=O)c1cccc(C)c1 | -64.3
41 | O=C(N/N=C/c1ccc(O)c([N+](=O)[O-])c1)c1ccncc1 | -7.5
42 | CCOc1cc(C=C(C(=O)OC)C(=O)OC)ccc1OCc1ccc([N+](=O)[O-])cc1 | 4.17
43 | N/C(=N\OC(=O)C(c1ccccc1)c1ccccc1)c1ccccn1 | 8.35
44 | Cc1ccc2c(c1)NC(=O)C(CC(=O)NCc1ccc(F)cc1)O2 (stereo not shown) | -9.72

Row | Compound | hERG current change (%, negative = inhibition) at 10uM [%]
45 | CC(CC(=O)N1CCN(c2ccc(C(F)(F)F)cn2)CC1)n1ccnc1 (stereo not shown) | -66.2
46 | O=C(CN1CCN(S(=O)(=O)c2ccc(Br)cc2)CC1)Nc1ccc(F)cc1 | -67.8
47 | O=C(NCCSCc1c(F)cccc1Cl)c1ccc(CN2CCOCC2)cc1 | -26.9
48 | C=CCC1Cc2c(Br)cccc2C(CC=C)N1 (stereo not shown) | -7.3
49 | CS(=O)(=O)Nc1ccc(C2=NN(C(=O)c3ccco3)C(c3ccccc3)C2)cc1 (stereo not shown) | -77.6
50 | CCOC(=O)C1C(=O)NC(C)C1c1ccccc1 (stereo not shown) | -4.44
51 | COc1ccccc1NC(=O)NCC(c1ccco1)N1CCCCC1 (stereo not shown) | 14.8
52 | Cc1ccccc1-n1c(C)cc(/C=N/Nc2ccc([N+](=O)[O-])cn2)c1C | 17.4
53 | CC(C)(C)OC(=O)COc1cc(OCC(=O)OC(C)(C)C)c2c(=O)cc(-c3ccccc3)oc2c1 | -15
54 | CC12CCC3C(CC=C4CC(O)CCC43C)C1C/C(=C\c1cccc(F)c1)C2=O (stereo not shown) | 7.89
55 | Cc1ccc(CNC(=O)C2CCN(S(=O)(=O)N3CCCC3)CC2)cc1 | 0.472
56 | COc1ccc(OC)c(C2=Nn3c(nnc3-c3cc(OC)c(OC)c(OC)c3)SC2)c1 | -21
57 | Cn1c(CCNC(=O)c2ccco2)nc2cc(NS(=O)(=O)c3ccccc3)ccc21 | -6.01
58 | CCN1CCN(CCCNC(=O)C2CCN(c3nnc(-n4cccc4)s3)CC2)CC1 | -3.56
59 | Cc1c(NC(=O)CCC2CCCCC2)cc(C(=O)N2CCOCC2)cc1[N+](=O)[O-] | -10.2
60 | CCN(CC)CCCNC(=O)c1cc(-c2ccc(O)cc2)on1 | -37.3
61 | COCCCNC(=O)c1cc2cc3cc(OC)ccc3nc2o1 | -12.9
62 | O=c1[nH]cc(S(=O)(=O)N2CCOCC2)c(=O)[nH]1 | -7.17
63 | COc1ccccc1-c1nnc(SC)n1C | 36.9
64 | CCOC(=O)c1c(NC(=O)CSc2nnc(-c3cccnc3)o2)sc(C(C)=O)c1C | -46.1
65 | CCc1cc(C(=O)OC)c(NC(=O)C2CC(=O)NN2Cc2ccccc2)s1 (stereo not shown) | -29.7
66 | CCN(CC)CCNC(=O)CCc1c(C)nc2c(c(C)nn2-c2ccc(C)c(C)c2)c1C | -62.3

Row | Compound | hERG current change (%, negative = inhibition) at 10uM [%]
67 | O=C(Cn1cnc2c(oc3nc4c(cc32)CCCC4)c1=O)Nc1cccc(Cl)c1 | 16.2
68 | CNC(=O)c1ccsc1NC(=O)C1CCN(S(=O)(=O)c2ccc(Cl)s2)CC1 | -54.9
69 | Cc1[nH]n2c(=O)c3c(nc2c1-c1ccccc1)CCC3 | 0.138
70 | CN(C)N=Nc1ccc(S(=O)(=O)N2CCSC2C(=O)O)cc1 (stereo not shown) | 2.21
71 | Cc1cc(C)c2cc(C(=O)N3CCC(N4CCCCC4)CC3)[nH]c2c1 | -69.2
72 | CCOCCCN(C(=O)c1snc(C(N)=O)c1N)C(C(=O)NC1CCCC1)c1ccc(O)cc1 (stereo not shown) | 3.52
73 | Nc1c(-c2ccccc2)sc2ccc3ccccc3[n+]12.O=S(=O)([O-])c1ccccc1 | -58.3
74 | CCCCNC(=O)C1CCCN1C(=O)Nc1cccc(OC)c1 (stereo not shown) | 14
75 | O=C(c1ccccc1F)N1CCC2(CC1)OCCO2 | 30.8
76 | Cn1c2c(c(=O)n(C)c1=O)C(c1ccc(Br)cc1)Nc1ccccc1O2 (stereo not shown) | -19.4
77 | O=C(Cc1ccccc1)Nc1ccc(SC(F)F)cc1 | -29.7
78 | CC(C)c1ccc(NC(=O)c2cc3c(=O)n(C)c4ccccc4c3n2C)cc1 | 6.96
79 | Cc1cccn2c(=O)c3cc(C(=O)NCc4cccnc4)c(=N)n(CC4CCCO4)c3nc12 (stereo not shown) | -75.6
80 | COC(=O)C1C(=O)C2=C(CC1C)Nc1ccccc1NC2c1ccc(C)s1 (stereo not shown) | 12.8
81 | O=C(CCc1nc2ccccc2c(=O)[nH]1)NC1CCN(Cc2ccccc2)CC1 | -0.782
82 | NC(=O)c1c(NC(=O)c2cccnc2)sc2c1CCCC2 | 17.5
83 | Nc1cc(=O)[nH]c(=O)n1-c1cccc(F)c1 | 18.4
84 | COc1cccc(NC(=O)CSc2nnc(-c3ccco3)c(-c3ccco3)n2)c1 | -59.6
85 | CCOC(=O)C1(S(=O)(=O)c2ccc(Cl)cc2)CCN(Cc2ccc(Cl)cc2)CC1 | 14.7
